Reference: PubChem BioAssay (NCI)
The panel holds about 79,000 compounds, 15% with a hit somewhere; the sample as a whole holds those more often. Calls of active or inactive are those of the source. No stated cut-off is given here; in the data, active means growth inhibition above about 70%; inactive means the rest.

Experiments:
[1] = NCI Yeast Anticancer Drug Screen. Data for the wt1 strain (AID 149);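 further: 0% = growth of vehicle-treated wt1 cultures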; conditions: S. cerevisiae wt1 strain (SPY 50644) growth inhibition, hits give high values
How it was run: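 Vehicle-normalised growth inhibition; strain wt1; compound exposure.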

[2] = NCI Yeast Anticancer Drug Screen. Data for the mgt1 strain (AID 153); conditions: S. cerevisiae mgt1 mutant growth inhibition, hits give high values
How it was run: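 mgt1 yeast grown with test compound; read-out is growth inhibition versus vehicle-treated cultures.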

[3] = NCI Yeast Anticancer Drug Screen. Data for the rad50 strain (AID 155);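 further: 0% = growth of vehicle-only cultures of the same strain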; conditions: S. cerevisiae rad50 strain growth inhibition, hits give high values
How it was run: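 A DNA repair-deficient yeast mutant serves as the test organism; compound-induced growth inhibition is calculated against vehicle-treated cells.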

[4] = NCI Yeast Anticancer Drug Screen. Data for the mec2-1 strain (AID 157); conditions: S. cerevisiae mec2-1 strain, hits give high values
How it was run: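 Yeast mec2-1 mutant treated with compound. Readout: growth inhibition vs vehicle controls.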

[5] = NCI Yeast Anticancer Drug Screen. Data for the rad14 strain (AID 159);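 further: 0% = growth of vehicle-treated control cultures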; conditions: S. cerevisiae rad14 strain growth inhibition, hits give high values
How it was run: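 Vehicle-treated cultures served as the baseline for growth inhibition of a DNA repair-mutant yeast strain exposed to each compound.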

[6] = NCI Yeast Anticancer Drug Screen. Data for the CLN2oe strain (AID 163);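 further: 0% = growth of vehicle-only control cultures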; conditions: S. cerevisiae CLN2oe strain, hits give high values
How it was run: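 Read-out: yeast growth inhibition, expressed relative to vehicle-only controls. The strain bears an engineered cell-cycle alteration.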

[7] = NCI Yeast Anticancer Drug Screen. Data for the cln2 rad14 strain (AID 165);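 further: 0% = growth equal to vehicle treated cultures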; conditions: S. cerevisiae cln2 rad14 strain, hits give high values
How it was run: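 cln2 rad14 yeast strain; compound exposure; growth inhibition read vs vehicle controls.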

[8] = NCI Yeast Anticancer Drug Screen. Data for the bub3 strain (AID 167); conditions: S. cerevisiae bub3 mutant strain, hits give high values
How it was run: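 Inhibition values come from growth of compound-treated mutant yeast normalised to vehicle-treated controls.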

[9] = NCI Yeast Anticancer Drug Screen. Data for the wt2 strain (AID 169);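 further: 0% = growth of vehicle-treated yeast cultures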; conditions: S. cerevisiae wt2 strain growth inhibition, hits give high values
How it was run: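 Read-out: growth inhibition versus vehicle-treated control cultures after compound exposure of the yeast strain.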

[10] = NCI Yeast Anticancer Drug Screen. Data for the mlh1 strain (AID 171);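 further: 0% = growth of vehicle-treated control cultures of the same strain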; conditions: S. cerevisiae mlh1 strain growth inhibition, hits give high values
How it was run: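 Read-out: growth inhibition versus vehicle controls. Strain: engineered yeast with a defined DNA repair or cell cycle defect, compound-treated.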

[11] = NCI Yeast Anticancer Drug Screen. Data for the sgs1 strain (AID 173);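 further: 0% = growth of vehicle-only control cultures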; conditions: S. cerevisiae sgs1 mutant, hits give high values
How it was run: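 Read-out: yeast growth inhibition relative to vehicle controls, following compound exposure of a strain with a defined DNA repair/cell cycle alteration.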

[12] = NCI Yeast Anticancer Drug Screen. Data for the mlh1 rad18 strain (AID 175); conditions: S. cerevisiae mlh1 rad18 strain growth inhibition, hits give high values
How it was run: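 Yeast w/ defined DNA-repair lesions; compound exposure; growth vs vehicle controls → % inhibition.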

[13] = NCI Yeast Anticancer Drug Screen. Data for the rad18 strain (AID 177); conditions: S. cerevisiae rad18 mutant growth inhibition, hits give high values
How it was run: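 Readout: growth inhibition vs vehicle controls. Cells: genetically altered yeast strain, DNA repair defect.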

[14] = NCI Yeast Anticancer Drug Screen. Data for the sgs1 mgt1 strain (AID 161);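 further: 0% = growth of cultures given vehicle only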; conditions: S. cerevisiae sgs1 mgt1 strain, hits give high values
How it was run: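 Inhibition of yeast growth, normalised to vehicle-treated controls, is reported for a strain bearing genetic alterations in DNA damage repair.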

[15] = at 5.0 µM (retest, dose inferred, filed as 0.5)
[16] = at 50.0 µM (retest, dose inferred, filed as 5.0)

Measured: growth inhibition

CCSc1c2ccccc2c(-c2nc(F)nc(F)n2)n1CCc1ccccc1
inactive: [1]; at 1.2 µM -7% | [1]; at 3.7 µM -4% | [1]; at 11.0 µM 10% | [2]; at 1.2 µM -27% | [2]; at 3.7 µM -32% | [2]; at 11.0 µM -29% | [3]; at 1.2 µM -30% | [3]; at 3.7 µM -10% | [3]; [15] -23% | [3]; at 11.0 µM -6% | [3]; [16] 52% | [4]; at 1.2 µM -14% | [4]; at 3.7 µM -17% | [4]; [15] -43% | [4]; at 11.0 µM -4% | [4]; [16] 0% | [5]; at 1.2 µM -17% | [5]; at 3.7 µM -12% | [5]; at 11.0 µM 2% | [6]; at 1.2 µM -24% | [6]; at 3.7 µM -20% | [6]; at 11.0 µM 4% | [7]; [15] 19% | [8]; at 1.2 µM -11% | [8]; at 3.7 µM -21% | [8]; [15] 0% | [8]; at 11.0 µM -3% | [9]; at 1.2 µM -1% | [9]; at 3.7 µM -2% | [9]; at 11.0 µM 4% | [10]; at 1.2 µM -41% | [10]; at 3.7 µM -34% | [10]; at 11.0 µM -22% | [11]; at 1.2 µM 34% | [11]; at 3.7 µM 32% | [11]; at 11.0 µM 39% | [12]; [15] -12% | [13]; at 1.2 µM -5% | [13]; at 3.7 µM 0% | [13]; at 11.0 µM 7%
active: [1]; at 33.0 µM 80% | [1]; at 100.0 µM 97% | [2]; at 33.0 µM 81% | [2]; at 100.0 µM 97% | [3]; at 33.0 µM 72% | [3]; at 50.0 µM 87% | [3]; at 100.0 µM 96% | [4]; at 33.0 µM 78% | [4]; at 50.0 µM 80.7% | [4]; at 100.0 µM 98% | [5]; at 33.0 µM 84% | [5]; at 100.0 µM 97% | [6]; at 33.0 µM 89% | [6]; at 100.0 µM 97% | [7]; [16] 70% | [7]; at 50.0 µM 86.6% | [8]; at 33.0 µM 82% | [8]; [16] 88% | [8]; at 50.0 µM 86% | [8]; at 100.0 µM 97% | [9]; at 33.0 µM 77% | [9]; at 100.0 µM 98% | [10]; at 33.0 µM 75% | [10]; at 100.0 µM 97% | [11]; at 33.0 µM 79% | [11]; at 100.0 µM 98% | [12]; [16] 77% | [12]; at 50.0 µM 81.3% | [13]; at 33.0 µM 75% | [13]; at 100.0 µM 97%

CCCCCCCCCC/C=C\CC(=O)O
active: [1]; at 100.0 µM 97% | [2]; at 100.0 µM 99% | [3]; [16] 81% | [3]; at 100.0 µM 99% | [4]; [16] 74% | [4]; at 100.0 µM 99% | [14]; [16] 89% | [6]; at 100.0 µM 73% | [8]; at 100.0 µM 98% | [9]; at 100.0 µM 98% | [10]; at 100.0 µM 99% | [11]; at 100.0 µM 99% | [12]; [16] 87% | [13]; at 100.0 µM 99%
inactive: [1]; at 1.2 µM -1% | [1]; at 3.7 µM -2% | [1]; at 11.0 µM -3% | [1]; at 33.0 µM 2% | [2]; at 1.2 µM -3% | [2]; at 3.7 µM -2% | [2]; at 11.0 µM -2% | [2]; at 33.0 µM 28% | [3]; at 1.2 µM 0% | [3]; at 3.7 µM -1% | [3]; [15] -1% | [3]; at 11.0 µM 17% | [3]; at 33.0 µM 18% | [3]; at 50.0 µM -10.8% | [4]; at 1.2 µM -3% | [4]; at 3.7 µM 0% | [4]; [15] 5% | [4]; at 11.0 µM 1% | [4]; at 33.0 µM 8% | [4]; at 50.0 µM -0.8% | [14]; [15] -1% | [14]; at 50.0 µM 6.35% | [6]; at 1.2 µM -3% | [6]; at 3.7 µM -1% | [6]; at 11.0 µM -1% | [6]; at 33.0 µM -5% | [7]; [15] 7% | [7]; [16] 14% | [7]; at 50.0 µM 9.65% | [8]; at 1.2 µM -2% | [8]; at 3.7 µM -4% | [8]; [15] 1% | [8]; at 11.0 µM -8% | [8]; at 33.0 µM -3% | [8]; [16] 1% | [8]; at 50.0 µM 36.1% | [9]; at 1.2 µM -2% | [9]; at 3.7 µM 6% | [9]; at 11.0 µM -3% | [9]; at 33.0 µM 3% | [10]; at 1.2 µM 0% | [10]; at 3.7 µM -4% | [10]; at 11.0 µM -3% | [10]; at 33.0 µM 11% | [11]; at 1.2 µM -3% | [11]; at 3.7 µM -2% | [11]; at 11.0 µM 2% | [11]; at 33.0 µM 31% | [12]; [15] 4% | [12]; at 50.0 µM -21.2% | [13]; at 1.2 µM -3% | [13]; at 3.7 µM 2% | [13]; at 11.0 µM -1% | [13]; at 33.0 µM 48%

CCOC(=O)c1[nH]c2cccc3c2c1CC(Br)C3=O (stereo not drawn)
active: [2]; at 100.0 µM 88% | [3]; [16] 92% | [3]; at 50.0 µM 89.8% | [3]; at 100.0 µM 76% | [4]; at 33.0 µM 80% | [4]; [16] 96% | [4]; at 50.0 µM 91.3% | [4]; at 100.0 µM 87% | [14]; [16] 96% | [14]; at 50.0 µM 83.3% | [8]; [16] 93% | [8]; at 50.0 µM 76% | [8]; at 100.0 µM 78% | [9]; at 11.0 µM 81% | [9]; at 33.0 µM 97% | [9]; at 100.0 µM 97% | [10]; at 100.0 µM 83% | [11]; at 100.0 µM 80% | [13]; at 33.0 µM 74% | [13]; at 100.0 µM 89%
inactive: [1]; at 1.2 µM -23% | [1]; at 3.7 µM -5% | [1]; at 11.0 µM -3% | [1]; at 33.0 µM 19% | [1]; at 100.0 µM 60% | [2]; at 1.2 µM -33% | [2]; at 3.7 µM 0% | [2]; at 11.0 µM -4% | [2]; at 33.0 µM 67% | [3]; at 1.2 µM -15% | [3]; at 3.7 µM -34% | [3]; [15] 45% | [3]; at 11.0 µM -12% | [3]; at 33.0 µM 57% | [4]; at 1.2 µM -6% | [4]; at 3.7 µM 3% | [4]; [15] 46% | [4]; at 11.0 µM 14% | [5]; at 1.2 µM 0% | [5]; at 3.7 µM -8% | [5]; at 11.0 µM -9% | [5]; at 33.0 µM 4% | [5]; at 100.0 µM 58% | [14]; [15] 66% | [6]; at 1.2 µM -48% | [6]; at 3.7 µM -44% | [6]; at 11.0 µM -69% | [6]; at 33.0 µM -39% | [6]; at 100.0 µM 67% | [7]; [15] 6% | [7]; [16] 60% | [7]; at 50.0 µM 50.6% | [8]; at 1.2 µM -46% | [8]; at 3.7 µM -39% | [8]; [15] 56% | [8]; at 11.0 µM -29% | [8]; at 33.0 µM 32% | [9]; at 1.2 µM -28% | [9]; at 3.7 µM 2% | [10]; at 1.2 µM -27% | [10]; at 3.7 µM -19% | [10]; at 11.0 µM -11% | [10]; at 33.0 µM 53% | [11]; at 1.2 µM -8% | [11]; at 3.7 µM 14% | [11]; at 11.0 µM 27% | [11]; at 33.0 µM 68% | [13]; at 1.2 µM -39% | [13]; at 3.7 µM -22% | [13]; at 11.0 µM 2%
